Assay results: PubChem BioAssay (NCATS)
Results filed as inconclusive are left out. Calls of active or inactive are those of the source. Calls follow the shape of the dose curve; as a rule, active = well fitted cell-killing curve with a large enough effect; inconclusive = small, poorly fitted or top-dose-only effect, or effect the other way; inactive = no such curve, though single readings can be large or run the other way. Starred links: 1 amine or outer side, 2 acyl side, 3 side chain; linkers in the order of their positions; H or OH if unused. Positions of bridges follow the written chain, without caps; N, C: chain ends. Non-standard residues stand in square brackets, D forms with d. Residues, ends and D or L forms follow the SMILES beside them. Chains are numbered I, II in the order given. Actinocin(9to1) = Cc1c2oc3c(C)ccc(C(=O)[*:1])c3nc-2c(C(=O)[*:2])c(N)c1=O; NMeV = CN[CH](C(=O)O)C(C)C; Sar = CNCC(=O)O

Assay: Quantitative High-Throughput drug screen in 47 multiple myeloma cell lines against the NCATS MIPE library collection: OCIMY7_PLB cell viability assay (AID 1918987); also: nearly all actives have a fitted effect of over 65% in size
Details: OCI-MY7 myeloma viability, CellTiter-Glo ATP, 48 h; viability (% of DMSO): at 45.8 µM (top of the series)
Method in brief: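 Viability after 48 h drug exposure was measured as ATP-dependent luminescence. Cells, 500 per well, sat at 37 °C under 5% CO2; DMSO wells set 100%, media-only wells 0%.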
Potency is read from the fitted curve at half-maximal effect.

Structure (SMILES) | Potency
CCc1ccc(C(=O)Nc2cc(CN3CCN(C)CC3)cc(C(F)(F)F)c2)cc1C#Cc1cnc2ccnn2c1 | 1870 nM (active)
C=CC[C@@H]1C=C(C)C[C@H](C)C[C@H](OC)[C@H]2O[C@@](O)(C(=O)C(=O)N3CCCC[C@H]3C(=O)O[C@H](C(C)=C[C@@H]3CC[C@H](O)[C@H](OC)C3)[C@@H](C)[C@@H](O)CC1=O)[C@@H](C)C[C@@H]2OC | 2090 nM (active)
CO[C@@H]1[C@@H](O)[C@H](O)[C@@H](n2c3c(Cl)cccc3c3c4c(c5c6cccc(Cl)c6[nH]c5c32)C(=O)NC4=O)O[C@@H]1CO | 148 nM (active)
Cc1cc(O)c2c(c1)C(=O)c1cccc(O)c1C2=O | inactive
C[C@H](NC(=O)C(C#N)=Cc1cccc(Br)n1)c1ccccc1 | 743 nM (active)
Cn1cnc(=N)c2[nH]cnc21 | 66.2 nM (active)
CC(C)N1[N]C(=C2C=c3cc(O)ccc3=N2)c2c(N)ncnc21 | 743 nM (active)
COc1cccc2c1C(=O)c1c(O)c3c(c(O)c1C2=O)C[C@@](O)(C(=O)CO)C[C@@H]3O[C@H]1C[C@H](N)[C@@H](O)[C@H](C)O1 | 2090 nM (active)
COc1cc(C=CC(=O)CC(=O)C=Cc2ccc(O)c(OC)c2)ccc1O | 2150 nM (active)
CCC[C@H]1C[C@H](C(=O)N[C@@H]([C@@H]2O[C@@H](SC)[C@@H](O)[C@@H](O)[C@@H]2O)[C@H](C)Cl)N(C)C1 | inactive
C=CC(=O)Nc1ccc2ncnc(Nc3ccc(OCc4cccc(F)c4)c(Cl)c3)c2c1 | 105 nM (active)
OCc1ccccc1O[C@@H]1O[C@H](CO)[C@H](O)[C@H](O)[C@H]1O | 26400 nM (active)
Cn1cc(C2=C(c3c4n(c5ccccc35)CCC(CN)C4)C(=O)NC2=O)c2ccccc21 (centres undefined) | 7430 nM (active)
O=C(Nc1cccc(Nc2ncc(Br)c(NCCc3cnc[nH]3)n2)c1)N1CCCC1 | 3720 nM (active)
C=CCNc1c(O)cc2c(O)c1C[C@@H](C)C[C@H](OC)[C@@H](O)[C@@H](C)C=C(C)[C@H](OC(N)=O)[C@@H](OC)C=CC=C(C)C(=O)N2 | 209 nM (active)
C[C@@H]1CC[C@@]2(OC1)OC1CC3C4CC=C5CC(O)CCC5(C)C4CCC3(C)C1[C@@H]2C (some centres undefined) | inactive
CCS(=O)(=O)Nc1ccc2[nH]c(O)c(C(=Nc3ccc(CN4CCCCC4)cc3)c3ccccc3)c2c1 | 66.2 nM (active)
CCN(CC)CCNC(=O)c1c(C)[nH]c(C=C2C(=O)Nc3ccc(F)cc32)c1C | 171 nM (active)
O=C1NC(=O)[C@@H](c2cn3c4c(cccc24)CCC3)[C@H]1c1c[nH]c2ccccc12 | 37.2 nM (active)
COC1=C2C[C@@H](C)C[C@H](OC)[C@@H](O)[C@@H](C)C=C(C)[C@H](OC(N)=O)[C@@H](OC)C=CC=C(C)C(=O)NC(=CC1=O)C2=O | 74.3 nM (active)

Structure (SMILES) | Potency
NC(=NCCCCCCN=C(N)N=C(N)Nc1ccc(Cl)cc1)N=C(N)Nc1ccc(Cl)cc1 | 2960 nM (active)
Nc1nc(N)c2nc(-c3cccc(O)c3)c(-c3cccc(O)c3)nc2n1 | 372 nM (active)
CC(C)C[C@H](NC(=O)[C@@H](NC(=O)c1cccc(-c2ccccc2)n1)[C@@H](C)O)B(O)O | 14.8 nM (active)
O=C1CSC(=O)N1C(CCc1ccncc1)COc1ccc(-c2cccc([N+](=O)[O-])c2)cc1 (centres undefined) | 20900 nM (active)
C#C[C@]1(O)CC[C@@H]2[C@@H]3CCC4=CC(=O)CC[C@@H]4[C@H]3CC[C@@]21CC | inactive
CC(=O)O[C@@]12CO[C@H]1C[C@H](O)[C@@]1(C)C(=O)[C@H](O)C3=C(C)[C@@H](OC(=O)C(O)[C@@H](NC(=O)OC(C)(C)C)c4ccccc4)C[C@@](O)([C@@H](OC(=O)c4ccccc4)[C@@H]21)C3(C)C (some centres undefined) | inactive
C[C@H](NCc1ccc(OCc2cccc(F)c2)cc1)C(N)=O | 3320 nM (active)
C[C@@]12C(=O)OC(=O)[C@@]1(C)C1CCC2O1 | 743 nM (active)
Cc1c2oc3c(C)ccc(C(=O)NC4C(=O)NC(C(C)C)C(=O)N5CCCC5C(=O)N(C)CC(=O)N(C)C(C(C)C)C(=O)OC4C)c3nc-2c(C(=O)NC2C(=O)NC(C(C)C)C(=O)N3CCCC3C(=O)N(C)CC(=O)N(C)C(C(C)C)C(=O)OC2C)c(N)c1=O (centres undefined) (I: TVP[Sar][NMeV] / II: TVP[Sar][NMeV]; ester I:1-I:C, II:1-II:C; linker I:N-II:N via Actinocin(9to1); configuration not given here) | inactive
CC(C)c1cnn2c(NCc3ccccc3)cc(NCCCCCCN)nc12 | 11800 nM (active)
CC(C=CC(=O)NO)=C[C@@H](C)C(=O)c1ccc(N(C)C)cc1 | 148 nM (active)
CN1[C@H]2CC(OC(=O)[C@@H](CO)c3ccccc3)C[C@H]1[C@H]1O[C@H]12 (some centres undefined) | inactive
c1ccc(CNc2nc(NCc3ccccc3)c3ccccc3n2)cc1 | 4690 nM (active)
CN(C)c1ccc2cc(C(=O)N[C@@H](CCCN=C(N)CCl)C(=O)NCc3ccccc3)ccc2c1 | 13200 nM (active)
COc1cccc2c1C(=O)c1c(O)c3c(c(O)c1C2=O)C[C@@](O)(C(=O)CO)C[C@H]3O[C@H]1C[C@H](N)[C@H](O)[C@H](C)O1 | 166 nM (active)
CCC(C(=O)O)C1CCC(C)C(C(C)C(O)C(C)C(=O)C(CC)C2OC3(C=CC(O)[C@@]4(CC[C@](C)(C5CC[C@@](O)(CC)C(C)O5)O4)O3)C(C)CC2C)O1 (some centres undefined) | 2960 nM (active)
CCC(C=C[C@@H]1OC(=O)C=C[C@H]1C)=C[C@H](C)CC=CC(C)=C[C@@H](C)C(=O)[C@@H](C)[C@H](O)[C@@H](C)CC(C)=CC(=O)O | 39.2 nM (active)
CC(C)C[C@H](NC(=O)CNC(=O)c1cc(Cl)ccc1Cl)B1OC(=O)CC(CC(=O)O)(C(=O)O)O1 (some centres undefined) | 29.6 nM (active)
COc1cc2c(cc1OC)[C@@H]1C(=O)c3ccc4c(c3O[C@@H]1CO2)C=CC(C)(C)O4 | 418 nM (active)
